# Results reported in PubChem BioAssay.
# Active and inactive are the calls of the source. Unless noted, the rule behind the calls is not given here.
# Key:
# [1] = test system: Wnt5a (protein binding on small-molecule microarray); assay: Wnt5a binders on small-molecule microarray, primary screen, biophysical, 635/667 nm fluorescence (AID 1142); settings: 635 nm fluorescence, higher = more signal;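 note: fluorescence read at 667 nm with signal to noise per printed feature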
# [2] = cell viability in Huh7 cells, primary screen, cytotoxicity control for HCV replication inhibitor project, CellTiter-Glo luminescence, basal, 48 h (AID 1143); settings: Huh7 HCV replicon, higher = more signal, called active from +8 up or from −8 down;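 note: Huh7 hepatoma cells carrying a hepatitis C replication reporter with no stimulus; test concentration not given here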
# [3] = P. aeruginosa biofilm formation inhibitors, primary screen, PAO1 strain, BacTiter-Glo luminescence, LB-PBS (AID 1144); settings: 12 h, higher = more signal
# [4] = CREB reporter modulators without forskolin, primary screen, cell-based, PC12, CRE-LacZ reporter, unstimulated (AID 1145); settings: no forskolin, luminescence, 4.5 h, higher = more signal, called active from +8 up or from −8 down
# [5] = CREB reporter modulators under forskolin, primary screen, cell-based, PC12, CRE-LacZ reporter, forskolin-stimulated (AID 1146); settings: luminescence, 4.5 h, higher = more signal, called active from +8 up or from −8 down;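 note: PC12 cells with 6xCRE LacZ reporter stimulated by forskolin 10 µM; beta-galactosidase reporter signal reflecting CREB driven transcription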
# [6] = molecular target: Streptavidin (Streptomyces avidinii) (UniProt P22629); assay: streptavidin binders on small-molecule microarray, primary screen, artefact control for SMM compound annotation, biophysical, 635/667 nm fluorescence (AID 1147); settings: streptavidin binding, higher = more signal;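 note: signal reflects streptavidin binding to arrayed compounds as a control protein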
# [7] = small-molecule binders of probe aInhba, primary screen, biochemical, small-molecule microarray, 635/667 nm fluorescence (AID 1148); settings: higher = more signal;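 note: score merges 667nm spot fluorescence with signal-to-noise for antibody binding to printed compounds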
# [8] = molecular target: Torsin-1A (Homo sapiens) (UniProt O14656); assay: torsin A binders from cell lysate, primary screen, small-molecule microarray, wild-type, 635/667 nm (AID 1149); settings: COS7 hTOR1A-WT lysate, 635 nm fluorescence, higher = more signal
# [9] = molecular target: Torsin-1A (Homo sapiens) (UniProt O14656); assay: small-molecule binders of mutant TOR1A in lysate, primary screen, cell lysate, small-molecule microarray, COS7 lysate, 635/667 nm fluorescence (AID 1150); settings: COS7 hTOR1A mutant lysate, 635 nm fluorescence, higher = more signal;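 note: score pools 667 nm emission and signal to noise measuring lysate protein binding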
# [10] = test system: Sonic hedgehog protein (Shh); assay: small-molecule binders of Shh protein, primary screen, biochemical, small-molecule microarray, 635/667 nm fluorescence (AID 1151); settings: small-molecule microarray binding, 635 nm fluorescence; higher = more signal;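 note: Shh protein binding to compounds spotted on small-molecule microarray slides; score combines spot fluorescence intensity with signal-to-noise across triplicate slides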
# [11] = E. coli DRC41 culture turbidity changes, primary screen, E. coli filamentation inducer project, strain DRC41, OD650, 48 h (AID 1152);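 note: E. coli MC1000 strain DRC41 lacking acrAB efflux pump and sulA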; settings: E. coli DRC41 (acrAB sulA), higher = more signal, called active from +8 up or from −8 down
# [12] = small-molecule binders of probe aLefty1, primary screen, biochemical, small-molecule microarray, 635/667 nm fluorescence (AID 1153); settings: higher = more signal;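 note: score merges spot fluorescence with signal-to-noise ratio from the scanned slide images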
# [13] = PSAC antagonists in infected red cells, primary screen, cell-based, P. falciparum Indochina, OD700, 1 h (AID 1154); settings: P. falciparum Indochina infected RBC osmotic lysis, higher = more signal, called active from +8 up or from −8 down
# [14] = PSAC antagonists in infected red cells, primary screen, cell-based, P. falciparum Indochina, OD700, 2 h (AID 1155);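 note: lysis reports solute entry through the parasite surface anion channel PSAC; channel blockers reduce lysis of infected cells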; settings: P. falciparum Indochina infected erythrocytes, osmotic lysis OD700; higher = more signal, called active from +8 up or from −8 down
# [15] = osmotic lysis modulators in infected erythrocytes, primary screen, PSAC antagonist project, cell-based, P. falciparum Indochina, OD700, 3 h (AID 1156); settings: higher = more signal, called active from +8 up or from −8 down
# [16] = PSAC antagonists in infected red cells, primary screen, cell-based, P. falciparum Indochina, OD700, 18 h (AID 1157); settings: P. falciparum Indochina infected erythrocytes, osmotic lysis OD700, 18 h; higher = more signal, called active from +8 up or from −8 down
# [17] = modulators of S6 phosphorylation in cells, primary screen, cell-based, A549, cytoblot, luminescence, serum-stimulated (AID 1158); settings: A549 phospho-S6 cytoblot, 5 h, higher = more signal;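 note: serum-stimulated A549 lung adenocarcinoma cells; signal is phosphorylated S6 detected by cytoblot immunostaining with HRP secondary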
# [18] = molecular target: NADPH oxidase 2 (Homo sapiens) (UniProt P04839); assay: NOX2-dependent H2O2 signal modulators, primary screen, NOX inhibitor project, cell-based, HEK293-NOX2, PMA-stimulated, Amplex Red fluorescence (AID 1159); settings: 45 min, higher = more signal, called active from +8 up or from −8 down; note: test concentration not given here
# [19] = molecular target: NADPH oxidase 4 (Homo sapiens) (UniProt Q9NPH5); assay: NOX4-dependent H2O2 signal modulators, primary screen, NOX inhibitor project, cell-based, HEK293-NOX4, tetracycline-induced, Amplex Red fluorescence (AID 1160); settings: 45 min, higher = more signal, called active from +8 up or from −8 down
# [20] = molecular target: NADPH oxidase 5 (Homo sapiens) (UniProt Q96PH1); assay: NOX5-dependent H2O2 signal modulators, primary screen, NOX inhibitor project, cell-based, HEK293-NOX5, Amplex Red fluorescence (AID 1161); settings: HEK293-NOX5, ionomycin, 45 min, higher = more signal
# NADPH oxidase 5 (Homo sapiens), sequence (Q96PH1 whole entry, looked up): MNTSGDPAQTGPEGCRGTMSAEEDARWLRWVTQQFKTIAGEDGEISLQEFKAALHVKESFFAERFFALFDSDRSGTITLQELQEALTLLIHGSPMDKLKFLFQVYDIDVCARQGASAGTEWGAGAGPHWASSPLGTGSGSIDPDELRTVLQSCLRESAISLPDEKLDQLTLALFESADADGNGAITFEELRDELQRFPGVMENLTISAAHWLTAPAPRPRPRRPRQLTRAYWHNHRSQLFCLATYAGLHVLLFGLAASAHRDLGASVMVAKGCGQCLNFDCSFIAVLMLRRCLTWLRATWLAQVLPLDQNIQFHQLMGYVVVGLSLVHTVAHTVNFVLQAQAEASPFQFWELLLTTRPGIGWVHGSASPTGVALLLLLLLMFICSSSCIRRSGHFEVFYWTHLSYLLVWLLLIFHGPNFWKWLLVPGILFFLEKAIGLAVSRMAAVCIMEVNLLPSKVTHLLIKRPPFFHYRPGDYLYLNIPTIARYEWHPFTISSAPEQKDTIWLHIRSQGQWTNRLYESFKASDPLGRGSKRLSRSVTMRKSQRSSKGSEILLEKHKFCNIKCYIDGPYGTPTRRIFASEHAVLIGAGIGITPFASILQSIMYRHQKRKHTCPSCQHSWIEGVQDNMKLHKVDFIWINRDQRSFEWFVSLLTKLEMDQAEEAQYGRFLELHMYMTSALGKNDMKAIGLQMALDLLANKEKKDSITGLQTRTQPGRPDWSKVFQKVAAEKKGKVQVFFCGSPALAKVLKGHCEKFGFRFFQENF
# Torsin-1A (Homo sapiens), sequence (O14656 whole entry, looked up): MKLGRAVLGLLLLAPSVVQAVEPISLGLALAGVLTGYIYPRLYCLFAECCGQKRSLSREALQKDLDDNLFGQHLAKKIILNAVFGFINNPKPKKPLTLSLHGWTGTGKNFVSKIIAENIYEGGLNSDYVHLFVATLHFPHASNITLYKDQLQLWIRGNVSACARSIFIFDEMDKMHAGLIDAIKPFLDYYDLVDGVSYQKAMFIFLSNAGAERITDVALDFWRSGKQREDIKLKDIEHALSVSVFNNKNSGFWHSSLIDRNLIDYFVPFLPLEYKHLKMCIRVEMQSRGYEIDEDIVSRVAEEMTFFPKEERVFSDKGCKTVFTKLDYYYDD
# NADPH oxidase 4 (Homo sapiens), sequence (Q9NPH5 whole entry, looked up): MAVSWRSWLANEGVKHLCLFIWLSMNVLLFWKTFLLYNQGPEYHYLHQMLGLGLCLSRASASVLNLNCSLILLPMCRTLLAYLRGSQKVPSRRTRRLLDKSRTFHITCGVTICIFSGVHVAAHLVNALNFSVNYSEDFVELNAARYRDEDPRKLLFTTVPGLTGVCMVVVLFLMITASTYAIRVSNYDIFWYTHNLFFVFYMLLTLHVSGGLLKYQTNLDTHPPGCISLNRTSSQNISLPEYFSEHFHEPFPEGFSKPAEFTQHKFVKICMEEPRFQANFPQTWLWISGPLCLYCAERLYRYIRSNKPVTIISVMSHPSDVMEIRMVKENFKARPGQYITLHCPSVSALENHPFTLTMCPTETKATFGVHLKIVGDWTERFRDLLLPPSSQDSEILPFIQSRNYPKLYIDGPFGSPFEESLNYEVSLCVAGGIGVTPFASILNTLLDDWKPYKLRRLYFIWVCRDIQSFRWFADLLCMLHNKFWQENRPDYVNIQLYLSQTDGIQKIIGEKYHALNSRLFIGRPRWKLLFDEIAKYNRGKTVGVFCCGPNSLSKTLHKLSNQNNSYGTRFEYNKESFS
# Streptavidin (Streptomyces avidinii), sequence (P22629 whole entry, looked up): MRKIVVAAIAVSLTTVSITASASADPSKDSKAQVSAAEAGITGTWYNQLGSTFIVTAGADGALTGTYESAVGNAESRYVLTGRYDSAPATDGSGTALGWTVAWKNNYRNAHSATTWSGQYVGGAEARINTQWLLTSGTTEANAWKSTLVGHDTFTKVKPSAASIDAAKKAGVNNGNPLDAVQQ
# NADPH oxidase 2 (Homo sapiens), sequence (P04839 whole entry, looked up): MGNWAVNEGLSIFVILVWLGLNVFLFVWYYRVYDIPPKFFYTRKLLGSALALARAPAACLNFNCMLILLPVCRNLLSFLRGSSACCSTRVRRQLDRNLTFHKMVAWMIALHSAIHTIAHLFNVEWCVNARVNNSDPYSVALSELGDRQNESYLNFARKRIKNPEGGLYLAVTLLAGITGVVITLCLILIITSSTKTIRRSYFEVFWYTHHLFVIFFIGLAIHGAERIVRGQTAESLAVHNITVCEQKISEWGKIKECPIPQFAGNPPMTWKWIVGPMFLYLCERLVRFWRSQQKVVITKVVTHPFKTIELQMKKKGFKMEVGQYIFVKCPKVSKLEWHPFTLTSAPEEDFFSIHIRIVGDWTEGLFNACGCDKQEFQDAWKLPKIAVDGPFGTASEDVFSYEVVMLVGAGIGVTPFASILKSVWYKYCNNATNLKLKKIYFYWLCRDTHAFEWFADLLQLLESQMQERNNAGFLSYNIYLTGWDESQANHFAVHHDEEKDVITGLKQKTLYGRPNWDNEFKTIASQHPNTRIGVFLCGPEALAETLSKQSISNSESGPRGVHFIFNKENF
Compound,composite z-score [1],z-score [2],z-score [3],z-score [4],z-score [5],composite z-score [6],composite z-score [7],composite z-score [8],composite z-score [9],composite z-score [10],z-score [11],composite z-score [12],z-score [13],z-score [14],z-score [15],z-score [16],z-score [17],z-score [18],z-score [19],z-score [20]
C=C(CCCC)C(=O)CC[C@@H](OC(=O)c1ccccc1-c1ccccc1C(=O)O)c1ccccc1OCCO,0.0726,-1.62 (inactive),-0.131 (inactive),6.69 (inactive),2.06 (inactive),-0.34,-0.157,1.21,0.818,1.56,0.414 (inactive),-0.0003,6.1 (inactive),0.148 (inactive),-0.138 (inactive),-1.14 (inactive),0.332,1.78 (inactive),0.0357 (inactive),-1.39
COc1ccc([Si](C)(C)[C@H]2[C@H](CCO)O[C@@]3(C(=O)N(Cc4cccc(N(C=O)c5ccccc5)c4)c4ccccc43)[C@@H]2C)cc1,0.313,-6.26 (inactive),-0.914 (inactive),-0.417 (inactive),-1.56 (inactive),1.21,-0.018,0.939,1.01,1.78,2.15 (inactive),-0.339,2.24 (inactive),2.47 (inactive),1.1 (inactive),1.82 (inactive),1.91,-1.31 (inactive),0.451 (inactive),0.00518
CC(C)N1C(=O)C[C@@](C(=O)NCCN2CCOCC2)(c2ccc([N+](=O)[O-])cc2)[C@H]1c1ccc(CO)cc1,-0.182,-2.94 (inactive),-1.4 (inactive),-0.295 (inactive),0.668 (inactive),-0.919,-0.154,-2.27,1.04,-1.1,0.344 (inactive),-0.832,1.63 (inactive),-0.0494 (inactive),1.53 (inactive),0.35 (inactive),0.265,-0.54 (inactive),-0.685 (inactive),-2.46
COCCOC(=O)N1C(=O)[C@@]2(c3cc(C#Cc4ccc(OC)cc4)ccc31)[C@H](c1ccc(OCCO)cc1)N1[C@H](c3ccccc3)[C@H](c3ccccc3)OC(=O)[C@H]1[C@@H]2C(=O)NC[C@H](O)c1ccccc1,0.316,-1.07 (inactive),-0.367 (inactive),-0.463 (inactive),0.003 (inactive),0.769,0.0301,0.677,0.603,1.5,-0.0906 (inactive),0.257,4.14 (inactive),2.07 (inactive),0.0276 (inactive),1.24 (inactive),-0.539,1.27 (inactive),0.708 (inactive),1.11
C[N+](C)(C)CCCCNC(=O)[C@H]1C[C@H]2C(=O)N[C@@H](Cc3ccccc3)C(=O)N2[C@H]1c1cccc(OCCO)c1,0.278,-0.15 (inactive),-0.495 (inactive),-0.13 (inactive),-0.384 (inactive),0.313,0.152,0.971,0.342,2.23,0.0946 (inactive),0.186,5.34 (inactive),0.772 (inactive),-0.835 (inactive),0.818 (inactive),0.17,-0.423 (inactive),-0.824 (inactive),-0.418
CC1CC/C=C\[C@H]2OC34C=CCN(c5ccc(Cl)cc5)C(=O)[C@H]3N(CCCCCCO)C(=O)[C@]4(C)C2C(=O)O1 (stereo not given in full),-0.765,0.641 (inactive),0.306 (inactive),1 (inactive),-0.446 (inactive),-0.963,-0.239,-2.03,-1.7,-0.12,0.348 (inactive),0.0999,-0.108 (inactive),-0.36 (inactive),-0.0544 (inactive),0.0625 (inactive),-0.11,1.37 (inactive),0.37 (inactive),1.98
CC(C)C[C@@H]1NC(=O)[C@@H]2C[C@H](C(=O)NCCCCCCNC(=O)CS)[C@H](c3cccc(OCCO)c3)N2C1=O,0.971,0.0734 (inactive),-0.253 (inactive),0.688 (inactive),0.0025 (inactive),1.22,0.159,1.15,1.18,2.38,-1.05 (inactive),0.196,7.13 (inactive),1.57 (inactive),1.01 (inactive),0.792 (inactive),-0.485,1.56 (inactive),0.427 (inactive),-0.196
C=C(COC)/C(=C/C[C@H](OC(C)=O)c1ccccc1OCCO)c1cc(C(=O)OC)ccc1OC,0.0266,-3.38 (inactive),0.0472 (inactive),14.7 (active),0.659 (inactive),-0.432,-0.0589,-0.035,0.727,1.2,0.311 (inactive),-0.145,8.11 (active),1.02 (inactive),0.454 (inactive),-0.897 (inactive),1.52,-0.688 (inactive),0.0021 (inactive),-1.97
COc1ccc(C(O)C2C=CC3C(=O)N(c4ccccc4)C(=O)C3N2Nc2ccc([N+](=O)[O-])cc2)c2ccccc12 (stereo not given),0.328,-0.8 (inactive),-0.557 (inactive),-0.228 (inactive),-0.838 (inactive),1.86,0.12,0.771,0.163,0.0892,-1.31 (inactive),0.364,9.23 (active),2.13 (inactive),0.722 (inactive),1.12 (inactive),-0.446,-0.273 (inactive),-0.96 (inactive),-1.55
C=C(/C(=C/C[C@@H](OC(C)=O)c1cccc(OCCO)c1)c1cnc2ccccc2c1)C(C)C,1,-1.69 (inactive),-1.04 (inactive),0.769 (inactive),1.32 (inactive),0.208,0.0013,1.83,1.29,2.05,0.509 (inactive),0.0582,12.5 (active),2.52 (inactive),1.24 (inactive),0.895 (inactive),0.328,-1.71 (inactive),-0.885 (inactive),-1.73
COc1ccc([Si](C)(C)[C@H]2[C@H](CC(=O)N3Cc4ccccc4C[C@H]3CO)O[C@@]3(C(=O)N(C)c4c(Br)cc(C)cc43)[C@@H]2C)cc1,0.144,-7.74 (inactive),-0.324 (inactive),7.68 (inactive),-1.29 (inactive),0.298,-0.0087,0.573,0.435,2.11,-1.05 (inactive),0.297,9.31 (active),2.16 (inactive),1.31 (inactive),1.68 (inactive),0.0914,0.0544 (inactive),0.794 (inactive),0.136
CCCC=C(CCC)[C@@H](NC(=O)OCC(C)C)c1ccc(C(=O)OC)cc1,-0.0326,-1.07 (inactive),0.3 (inactive),-1.72 (inactive),0.291 (inactive),0.153,-0.154,0.841,0.104,0.23,-0.531 (inactive),0.506,-1.17 (inactive),-0.781 (inactive),-1.07 (inactive),-1.47 (inactive),1.31,0.115 (inactive),1.89 (inactive),1.97
C=C(CCCC)/C(=C/C[C@H](OC(C)=O)c1cccc(OCCO)c1)c1cnc2ccccc2c1,0.0596,-0.717 (inactive),0.768 (inactive),7.36 (inactive),-0.134 (inactive),0.247,-0.208,-0.268,-0.348,0.477,0.186 (inactive),-0.193,23.7 (active),6.09 (inactive),1.94 (inactive),1.34 (inactive),-0.33,-0.532 (inactive),-0.294 (inactive),-1.76
O=C(NCC(O)CO)C1N=C(c2ccc(OCCCO)cc2)N(c2ccccc2)O1 (stereo not given),0.41,-1.12 (inactive),2.56 (inactive),0.456 (inactive),-0.442 (inactive),-0.214,-0.0468,0.975,0.682,1.27,-0.0446 (inactive),-0.316,13.5 (active),1.49 (inactive),0.257 (inactive),0.594 (inactive),0.0265,-1.68 (inactive),-1.05 (inactive),-0.583
COCCOC(=O)N1C(=O)[C@@]2(c3cc(C#CCCO)ccc31)[C@H](c1ccccc1OCCO)N1[C@H](c3ccccc3)[C@H](c3ccccc3)OC(=O)[C@H]1[C@@H]2C(N)=O,0.536,-4.33 (inactive),-0.441 (inactive),0.0653 (inactive),18.6 (active),0.508,-0.226,-0.0615,0.172,1.97,1.46 (inactive),-0.278,20.3 (active),4.04 (inactive),0.633 (inactive),0.934 (inactive),0.868,1.81 (inactive),0.552 (inactive),-0.302
COC(=O)[C@@]1(Cc2ccccc2)[C@H]2c3cc(C(=O)N4CCCC4)n(Cc4ccc(OC)c(OC)c4)c3C[C@H]2CN1C(=O)c1ccccc1,0.56,-1.99 (inactive),0.388 (inactive),0.39 (inactive),0.208 (inactive),0.782,0.715,0.279,1.18,-0.121,-1.08 (inactive),0.347,1.76 (inactive),0.41 (inactive),2.24 (inactive),0.861 (inactive),-0.321,0.136 (inactive),0.104 (inactive),-3.31
CN(C)CCCNC(=O)[C@@H]1c2ccccc2C(=O)N(Cc2ccccc2C(F)(F)F)[C@H]1c1ccc(CO)cc1,0.0246,-0.574 (inactive),0.405 (inactive),-0.206 (inactive),-0.951 (inactive),-0.734,-0.16,0.0406,-0.0393,0.547,1.77 (inactive),-0.103,2.54 (inactive),0.793 (inactive),1.21 (inactive),0.64 (inactive),-0.0975,0.383 (inactive),1.03 (inactive),1.11
